Consider 33 compounds from PubChem BioAssay AID588763 (NMMLSC, 2011).

SMILES strings stand for the structures. Measured potencies and affinities stand elsewhere. A number with no mark means an inactive call. The source made the active and inactive calls. The rule behind the calls is not given here.

Chain of Beta-2 adrenergic receptor (Homo sapiens) (P07550 whole entry, looked up): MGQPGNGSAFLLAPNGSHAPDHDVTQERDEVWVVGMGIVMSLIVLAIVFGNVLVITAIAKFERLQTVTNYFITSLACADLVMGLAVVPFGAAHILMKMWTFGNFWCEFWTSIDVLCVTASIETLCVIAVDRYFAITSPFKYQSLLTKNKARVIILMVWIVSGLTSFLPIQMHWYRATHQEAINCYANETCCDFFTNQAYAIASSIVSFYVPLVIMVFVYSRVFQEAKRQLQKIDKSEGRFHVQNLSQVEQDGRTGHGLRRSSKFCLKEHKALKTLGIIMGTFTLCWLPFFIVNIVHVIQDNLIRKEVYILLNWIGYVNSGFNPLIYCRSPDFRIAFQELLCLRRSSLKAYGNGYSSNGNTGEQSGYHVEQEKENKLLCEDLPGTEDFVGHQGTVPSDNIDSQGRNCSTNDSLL

This assay addresses Beta-2 adrenergic receptor (Homo sapiens) (UniProt P07550). The assay can be described thus: beta2AR agonists driving receptor internalization, dose response, cell-based, FAP fluorogen, flow cytometry, cherry pick 1 (AID 588763). Conditions: AM2.2-beta2AR cells, 90 min; series mostly up to 33 µM. A general note: In flow cytometry, cells or beads pass a laser one at a time.
For `Cc1ccc(OCc2cc(C(=O)NCc3cc(F)ccc3C)no2)cn1`, the compound was classed as inactive.
On to `N=c1n(CC(=O)c2ccc([N+](=O)[O-])cc2)c2ccccc2n1Cc1ccc(Cl)cc1`, for which the compound was called inactive.
Same read-out and setting: next, `COC(=O)c1ccccc1NC(=O)COc1ccc(S(=O)(=O)N2CCCC2)cc1C`: “inactive”; `COc1cc(NC(=O)c2ccco2)c(OC)cc1NC(=O)c1cc(OC)c(OC)c(OC)c1`: “inactive”; `O=C(c1ccc(OC2CCN(Cc3ccccc3C(F)(F)F)CC2)cc1)N1CCCCC1`: “inactive”.
Consider `COc1ccccc1-c1cc(C(F)(F)F)nc(S(=O)(=O)CCCC(=O)N2CCOCC2)n1`, for which the compound was classed as inactive.
Consider `CCOc1ccccc1CNC(=O)C1CCN(c2nnc(C)c3c(C)n(-c4ccc(C)cc4)nc23)CC1`, for which the compound was called inactive.
For the compound `O=C(Nc1ccc(-c2cccc(F)c2)cc1)C1CCCN(Cc2ccccn2)C1` (stereo not drawn), the result was inactive.
With `COc1ccc(C(CCNCc2ccc(OC(C)C)cc2)c2ccccc2OC)cc1` (stereo not drawn), the outcome was inactive.
In the case of `COC(=O)c1ccccc1NC(=O)Cn1nnc(-c2ccc(OC)cc2)n1`, the call was inactive.
For `CCOc1ccc(NC(=O)COc2ccc(S(=O)(=O)N3CCOCC3)cc2)cc1`, the compound was called inactive.
On the same count and under the same terms, for `CCC(NC(=O)c1cc(COc2ccc(C)nc2)on1)c1ccc(C)cc1` (stereo not drawn) the value was “inactive”; for `O=[N+]([O-])c1cnc(Sc2ccncn2)s1`, “inactive”; for `CC1CCCN(C(=O)C(C)Sc2nc(-c3ccccc3)cc(C(F)(F)F)n2)C1` (stereo not drawn), “inactive”.
Turning to `COc1cc(CNCCc2ccc(S(N)(=O)=O)cc2)ccc1OCc1ccc(Cl)cc1`, the compound was classed as inactive.
`Cc1ccccc1OCc1nc(-c2ccc(NC(=O)c3ccc4c(c3)OCO4)cc2)no1`: the call was inactive.
In the case of `COc1ccc(OC)c(NC(=O)c2sc3nc(C)cc(C)c3c2N)c1`, the activation (receptor internalization) is 0.987% [at 1.22 µM].
With `COc1ccc(OC)c(C(=O)NC(CC(N)=O)c2ccc(N3CCN(c4ccccn4)CC3)c([N+](=O)[O-])c2)c1` (stereo not drawn), the compound was called inactive.
Same read-out and setting: next, `COc1ccc(Cl)cc1NC(=O)COc1ccc(S(=O)(=O)N2CCOCC2)cc1C`: “inactive”; `COc1ccccc1-c1cc(C(F)(F)F)nc(S(=O)(=O)CCCC(=O)N2CCCCC2C)n1` (stereo not drawn): “inactive”.
Same read-out and setting: next, `COc1ccc(NC(=O)c2cccc(N3C(=O)c4cccc([N+](=O)[O-])c4C3=O)c2)cc1`: “inactive”; `Cc1cccc(-c2nnc(SCc3nc4ccccc4[nH]3)n2Cc2ccco2)c1`: “inactive”; `O=C(c1ccc(OC2CCN(Cc3cccc(OCCO)c3)CC2)cc1)N1CCCC1`: “inactive”.
With `O=C(Cn1nnc(-c2ccccc2)n1)Nc1ccccc1N1CCOCC1`, the outcome was inactive.
Turning to `COCC(C)NC(=O)CCS(=O)(=O)c1nc(-c2ccc(OC)cc2)cc(C(F)(F)F)n1` (stereo not drawn), the result was inactive.
In the case of `COc1ccc(OC)c(S(=O)(=O)N(C)CC(=O)N2CCN(c3ccccc3)CC2)c1`, the compound was called inactive.
Turning to `COC(=O)c1ccc(CNC(=O)c2cc(COc3cncc(Cl)c3)on2)cc1`, the outcome was inactive.
For the compound `O=C(Nc1ccccc1C(=O)O)c1cccc(N2C(=O)c3ccccc3C2=O)c1`, the call was inactive.
With `COc1cc(NC(=O)c2ccc3c(c2)OCO3)ccc1NC(=O)c1ccco1`, the compound was called inactive.
On to `CC(C)NCC(O)c1cc(O)cc(O)c1` (stereo not drawn), for which the call was inactive.
With `N=c1n(CC(=O)c2ccc([N+](=O)[O-])cc2)c2ccccc2n1Cc1ccccc1`, the outcome was inactive.
With `COc1ccc(C)cc1S(=O)(=O)N(C)CC(=O)N1CCN(c2ccccc2)CC1`, the outcome was inactive.
Regarding `COc1ccccc1CCC(=O)Nc1cccc(S(=O)(=O)N2CCCCCC2)c1`, the result was inactive.
